Experimental findings from PubChem BioAssay (NCI) are described below.

Holding throughout (assay): NCI-60 one-dose screen, 48 h (100 = growth as untreated, 0 = no growth, -100 = all killed)
What all share (conditions): 10 µM unless noted

Assay [1] deals with SK-MEL-2 melanoma.
Assay [2] concerns EKVX NSCLC.
The subject of assay [3] is SN12C renal.
The subject of assay [4] is UO-31 renal.
Assay [5] has as its system TK-10 renal.
Assay [6] deals with ACHN renal.
Assay [7] concerns A498 renal.
The subject of assay [8] is CCRF-CEM leukemia.
For assay [9], the system named is MOLT-4 leukemia.
For assay [10], the system named is CAKI-1 renal.

Compounds without any hit were thinned out: in the full panel of roughly 83,000, 20% have a hit.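 How to read the values: 0–100, growth inhibition (40 = 60% inhibited); 0, no net growth; -100 to 0, cell death (-40 = 40% of starting cells died; -100 = all dead).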 Values without a mark were called inactive. Calls of active or inactive are those of the source. Rule for the calls: active = growth percent below 10; inactive = the rest.

`CCCCCC(=O)Oc1ccc(/C(=C(\C)c2ccccc2)c2ccc(OCCN(CC)CC)cc2)cc1`: the growth was 87.6% in [1]; 92.5% in assay [2]; 79.8% in assay [3]; 48.4% in assay [4]; 74.6% in [5]; 87.9% in assay [6]. Also, the growth in [7] was 84.8%; in assay [8], 63.9%; in assay [9], 46.1%.
With `COC(=O)[C@@H]1CC[C@]2(C)[C@H](CC[C@@H]3O[C@@]32C)[C@@]1(C)CC(=O)c1ccoc1`, the growth in assay [1] is 78.2%; in [2], 105%; in [3], 92.7%; in assay [4], 97%; in [5] it was 84%; in [6], 105%. In addition, the figures for the growth in assay [7], in assay [8] and in [9] were 88.6%, 102% and 94.8%, respectively.
With `O=[N+]([O-])c1cccc(-c2nc3sccn3c2-c2ccnc(NCCCNS(=O)(=O)c3ccc(Br)cc3)n2)c1`, the growth in assay [1] is 47%; in assay [2] it was 59.4%; in assay [3] it was 53%; in assay [4] it was 22.7%; in assay [5], 102%; in assay [6], 46.7%. Besides, the growth in assay [10] is 41.4%; in assay [7] it was 52.8%; in [9], 19.7%.
For `CN1CCN(Cc2ccc(NC(=O)c3cncc(C#Cc4cnc(N)c5cccnc45)c3)cc2C(F)(F)F)CC1`, the growth in assay [1] is -27.1% (active); in [2], 14.1%; in assay [3] it was 11.6%; in [4], 2.87% (active); in assay [5], 50.1%; in assay [6] it was 6.51% (active). Further, the growth was 1.93% (active) in assay [10], -27.5% (active) in assay [7] and 18.1% in assay [9].
Regarding `CN(C)c1ccc(C2Nc3ccccc3-n3cccc32)cc1` (stereo not given), the growth in assay [1] is 118%; in assay [2], 87.8%; in assay [3], 89.5%; in assay [4], 64.2%; in [5] it was 55.7%; in assay [6] it was 86.6%. Also, the growth was 113% in assay [7], 109% in [8] and 104% in assay [9].
With `Nc1ccc2c(c1)C(=O)NC2=O`, the growth in [1] was 117%; in assay [2], 112%; in assay [3] it was 94.9%; in assay [4], 70.8%; in assay [5] it was 118%; in assay [6] it was 99.3%. The growth in assay [7] is 119%; in assay [8], -49.6% (active); in [9], 105%.
With `C=C1CCC2C3(C)COC(c4ccc(OC)cc4Br)OC3CCC2(C)C1/C=C/C1=CCOC1=O` (stereo not given), the growth in [1] is 81.2%; in assay [2] it was 44.2%; in [3] it was 79.8%; in [4] it was 54.2%; in assay [5], 83.9%; in assay [6] it was 81.1%. Moreover, the results for the growth in [10], in assay [7] and in assay [9] were 74.3%, 72.2% and 55.7%, respectively.
Take `Oc1ccc(Nc2nccc(-c3ccc4ccccc4c3)n2)cc1`: the growth was 9.62% (active) in assay [1]; 58.1% in assay [2]; 32.4% in assay [3]; 29% in assay [4]; 49.4% in assay [5]; 42.8% in assay [6]. Besides, the growth in [7] is 21.8%; in assay [8] it was 9.76% (active); in [9], 14.8%.
In the case of `COc1c2ccccc2c(OC)c2[nH]c(=O)ccc12`, the growth in assay [1] is 64.2%; in [2] it was 27.8%; in [3], 40.5%; in assay [4] it was 59.9%; in assay [5] it was 110%; in assay [6] it was 65.1%. Besides, the values for the growth in assay [7], in [8] and in [9] were 48.3%, -58.7% (active) and 69.4%, respectively.
In the case of `COc1cc(-c2c3c(nc4c2c(C)nn4-c2ccccc2)-c2ccccc2C(=O)C3=O)cc(OC)c1OC`, the growth in assay [1] is 72.3%; in assay [2] it was 98.3%; in assay [3] it was 90.5%; in assay [4] it was 73.1%; in assay [10], 74.4%; in assay [7], 83.7%. The growth was 54.4% in assay [8] and 52.5% in [9].
Regarding `O=C([C@@H](COCc1ccccc1)N1C(=O)[C@@H](N2C(=O)OC[C@@H]2c2ccccc2)[C@H]1/C=C/c1ccccc1)N1CCC(CCN2CCCCC2)CC1`, the growth in assay [1] was 71.7%; in [2], 93.1%; in assay [3], 83.4%; in assay [4] it was 69.3%; in [5], 59.8%; in [10], 99.9%. Besides, the figures for the growth in assay [7], in assay [8] and in assay [9] were 50.1%, 95.4% and 62.8%, respectively.
Regarding `Nc1cccc(-c2nc3sccn3c2-c2ccnc(NCCCNS(=O)(=O)c3ccc(C(F)(F)F)cc3)n2)c1`, the growth in assay [1] is -21.7% (active); in [2], 21.1%; in assay [3] it was 12.8%; in assay [4], -8.25% (active); in [5], 47.5%; in [10], 18.3%. Besides, the growth in assay [7] is 11.2%; in [8], 6.17% (active); in assay [9] it was -29.6% (active).
As for `CCN(CC)CC(C)(C)C(=O)/C=C/c1ccccc1`, the growth in assay [1] is 99.9%; in [2], 26.7%; in [3], 41.1%; in assay [5] it was 91.5%; in assay [6], 43.1%; in assay [10], 49.7%. Moreover, the growth in assay [7] is 68.4%; in assay [8] it was 9.36% (active); in assay [9] it was 19.1%.
Take `COc1ncc(-c2ccc3ncnc(Nc4cccc(Cl)c4)c3c2)cc1NS(C)(=O)=O`: the growth in assay [1] was 32%; in assay [2], 12.1%; in assay [3], 29.1%; in [4], 8.8% (active); in [5], -11.1% (active); in assay [10] it was 14.9%. The growth in [7] was 0.974% (active); in assay [8], 32.5%; in assay [9], -6.32% (active).
For the compound `COc1cc(C(=O)/C=C/c2c(C)n([O-])c3ccc(C)cc3[n+]2=O)cc(OC)c1OC`, the growth was 84.3% in [1]; 50.8% in assay [2]; 60% in assay [3]; -27.3% (active) in [4]; 26.6% in [5]; -40.9% (active) in [6]. For the same compound, the growth in [7] is 95.3%; in [9], -30.2% (active).
With `CCCC(=O)Oc1ccc(/C(=C(/CC)Cc2ccccc2)c2ccc(OCCN3CCCC3)cc2)cc1`, the growth was 103% in assay [1]; 81.4% in assay [2]; 99.4% in [3]; 66.5% in assay [4]; 87.8% in assay [5]; 85.2% in [10]. In addition, the results for the growth in [7], in [8] and in [9] were 71.9%, 84.4% and 51.6%, respectively.
Take `CCN(CC)CC#CCOC(=O)[C@]1(C)CCC[C@@]2(C)[C@H]1CC(C=O)=C1C=C(C(C)C)CC[C@@H]12`: the growth is 88% in [1]; 77.8% in [2]; 77.6% in assay [3]; 52.6% in [4]; 77.1% in assay [5]; 101% in assay [10]. In addition, the growth in [7] is 69.7%; in [9] it was 50.1%.
Turning to `O=C(COCc1c(-c2ccccc2)no[n+]1[O-])Nc1ccc(C(=O)/C=C/c2ccc3c(c2)OCO3)cc1`, the growth was 134% in assay [1]; 108% in assay [2]; 102% in [3]; 87.4% in assay [4]; 94.6% in assay [6]; 111% in assay [7]. Also, the growth in assay [8] is 82.4%; in [9], 77.2%.
In the case of `COc1ccc(-c2c3c(nc4n[nH]c(-c5ccc(Cl)cc5)c24)-c2ccccc2C(=O)C3=O)cc1`, the growth in [1] is -49.8% (active); in assay [2] it was 59%; in assay [3], 12%; in assay [4], 0.604% (active); in [5], -28.7% (active); in assay [10], 47.1%. For the same compound, the growth was 53.8% in assay [7], -6.2% (active) in assay [8] and 0.0593% (active) in [9].
Turning to `CC[n+]1ccc2c(c1)C(=O)c1nccc3c1c-2nc1ccccc13`, the growth was -34% (active) in assay [1]; 11.2% in assay [2]; -75% (active) in assay [3]; 15.1% in assay [4]; 18.7% in [5]; 24.7% in [10]. The results for the growth in [7] and in [9] were -9.88% (active) and -30% (active), respectively.
Consider `C[C@@H]1CCC2=C(CCC[C@]2(C)C(=O)O)[C@@]1(C)CCc1ccoc1`, for which the growth in [1] is 92.1%; in assay [2] it was 101%; in assay [3], 89.6%; in assay [4], 87.7%; in [5], 92.3%; in assay [10], 99.6%. Besides, the growth in assay [7] was 83.3%; in assay [8], 102%; in [9] it was 113%.
Consider `CC(C)(C)c1nn(-c2ccccc2)c2c1CC1(CN2Cc2ccc3c(c2)OCO3)C(=O)c2ccccc2C1=O`, for which the growth was 115% in [1]; 119% in assay [2]; 96.5% in assay [3]; 104% in [4]; 89.9% in [6]; 98.9% in assay [10]. The growth in assay [7] is 106%; in [8] it was 85.2%; in [9], 80.3%.
For `CNC(=O)c1cc(Oc2ccc3nc(NC(=O)Nc4ccc(CN5CCOCC5)c(C(F)(F)F)c4)sc3c2)ccn1`, the growth in assay [1] is 32.9%; in assay [2], 25.4%; in assay [3], 27.8%; in assay [4], 26.6%; in assay [5], 43.9%; in assay [6], 16.2%. In addition, the growth in assay [7] was 9.05% (active); in assay [8], 17.7%; in assay [9], 3.75% (active).
As to `O=c1ccc2cc3ccccc3cc2[nH]1`, the growth in assay [1] is 97.5%; in assay [2] it was 28.1%; in assay [3], 94.4%; in assay [4], 76.4%; in [5], 119%; in assay [10] it was 78.4%. Besides, the growth in assay [7] is 97.9%; in [8], -72.7% (active); in [9] it was 87.3%.
On to `Cc1ccc(-c2nc(/C=N/Nc3cc(C)nc4ccc(Cl)cc34)c(C)o2)cc1`, for which the growth in assay [1] is 95.1%; in assay [2], -41.2% (active); in assay [3] it was -81.2% (active); in [4], -99.7% (active); in [5], -54.8% (active); in assay [10], -63.6% (active). Moreover, the figures for the growth in assay [7], in [8] and in assay [9] were 67.6%, -51.3% (active) and -31.3% (active), respectively.
Turning to `COc1ccc(-c2cc(=O)[nH]c3c(OC)c4ccccc4c(OC)c23)cc1`, the growth in assay [1] is 27.6%; in assay [2], 26.4%; in assay [3], 43.2%; in assay [4], 31.3%; in [5] it was 47.8%; in assay [10] it was 38.7%. Also, the growth is -4.12% (active) in assay [7], 10.8% in assay [8] and 6.7% (active) in assay [9].
Regarding `O=C(COc1cccc(/C=C2/Oc3ccccc3C2=O)c1)Nc1nccs1`, the growth in assay [1] was -32.2% (active); in assay [2], 74.7%; in assay [3], 70.3%; in assay [4] it was -53.2% (active); in assay [5] it was 83.7%; in assay [6], 112%. Also, the growth in assay [7] is 93.9%; in [9], 28.4%.
Regarding `COc1cccc(-c2nc3sccn3c2-c2ccnc(NCCCNS(=O)(=O)c3ccc(Cl)cc3)c2)c1`, the growth was 45.3% in assay [1]; 47.8% in assay [2]; 41.1% in assay [3]; 11.9% in [4]; 83.1% in assay [5]; 32.6% in assay [10]. Besides, the growth in assay [7] is 38.7%; in [8], 23.2%; in assay [9] it was 21.6%.
In the case of `COc1cc(NCCCCN=C(N)NC(N)=NC(C)C)c2ncccc2c1`, the growth in [1] is 43.7%; in [2], 68%; in [3] it was 32.6%; in [4], 71.6%; in assay [5] it was 90.4%; in assay [10], 116%. Further, the growth in assay [7] is 133%; in assay [8], 48.8%; in assay [9], 54.1%.
